From PubChem BioAssay (NCI) come the findings set out here.

Structures are written as SMILES. This is part of a sample that, as a whole, favours compounds with a hit. Of some 83,000 tested, about 20% had one in any assay.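 Testing used 96-well plates and a 48-hour single-concentration exposure. Example: -40 means 40% of the starting cells died.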 A number with no mark means an inactive call. Active and inactive are the calls of the source. Rule for the calls: active = growth percent below 10; inactive = the rest.

Some test systems named below: T-47D breast; MDA-MB-435 melanoma; SW-620 colon; MCF7 breast; HCT-116 colon; HCC-2998 colon; KM12 colon; MDA-MB-468 breast; BT-549 breast.
Assay in all cases: NCI-60 one-dose screen, 48 h (100 = growth as untreated, 0 = no growth, -100 = all killed)
What all share (conditions): 10 µM unless noted

Consider `CCN1C(=O)N(CC)C2NNC(Sc3c(C(=O)O)c4ccccc4n(CCC(C)C)c3=O)=NC21` (stereo not drawn), for which the growth is 73.5% with T-47D breast; -53.6% (active) in the experiment with MDA-MB-435 melanoma; 28.4% in the experiment on SW-620 colon; 9.16% (active) in the experiment with MCF7 breast; 3.95% (active) in the experiment with HCT-116 colon; 3.88% (active) with HCC-2998 colon. The growth in the experiment with KM12 colon was 21.3%; in the experiment with MDA-MB-468 breast it was 7.98% (active).
Consider `COc1ccc(NC(=O)Cn2c(/C=C/c3ccc([N+](=O)[O-])cc3)nc3ccccc3c2=O)cc1`, for which the growth with T-47D breast is 56.1%; in the experiment on BT-549 breast, 106%; in the experiment with MDA-MB-435 melanoma it was 84.2%; in the experiment on SW-620 colon, 70.5%; with MCF7 breast, 73.9%; with HCC-2998 colon it was 67.5%. Also, the values for the growth with KM12 colon and in the experiment with MDA-MB-468 breast were 82.7% and 52%, respectively.
`COc1ccc2c(c1)c(-c1cc(N)n3nc(-c4c[nH]c5ccccc45)cc3n1)cn2C`: the growth in the experiment with T-47D breast was -63.5% (active); in the experiment on MDA-MB-435 melanoma it was -74% (active); in the experiment with SW-620 colon, -89.5% (active); in the experiment on MCF7 breast it was -72% (active); in the experiment with HCT-116 colon it was -85.9% (active); in the experiment with HCC-2998 colon it was -80.6% (active). The growth is -74.8% (active) with KM12 colon and -73.8% (active) in the experiment with MDA-MB-468 breast.
As to `COc1ccc2[nH]cc(-c3cc(N)n4nc(-c5c[nH]c6ccccc56)cc4n3)c2c1`, the growth is -21.8% (active) with T-47D breast; -79% (active) in the experiment with MDA-MB-435 melanoma; -70.4% (active) with SW-620 colon; -81.6% (active) in the experiment on MCF7 breast; -82.1% (active) in the experiment on HCT-116 colon; -76.2% (active) in the experiment with HCC-2998 colon. For the same molecule, the growth in the experiment with KM12 colon was -48.8% (active).
For `Cc1ccc(C(=O)Nc2cc(-n3ccnc3)cc(C(F)(F)F)c2)cc1-n1cc(-c2cnc3cccnn23)nn1`, the growth with T-47D breast was 113%; in the experiment with BT-549 breast it was 247%; in the experiment on MDA-MB-435 melanoma, 63.4%; with SW-620 colon, 81.9%; in the experiment on MCF7 breast, 101%; with HCC-2998 colon it was 86.3%. Moreover, the growth in the experiment on KM12 colon is 80.1%; in the experiment with MDA-MB-468 breast it was 121%.
Regarding `CC(C)(C)C(=O)C1CC(C#N)=C2C=Cc3c(ccc4ccccc34)N21` (stereo not drawn), the growth with T-47D breast was 72.8%; with MDA-MB-435 melanoma, 97.9%; in the experiment with SW-620 colon it was 102%; with MCF7 breast, 63%; with HCT-116 colon, 93.1%; in the experiment with HCC-2998 colon, 99.7%. Besides, the growth in the experiment with KM12 colon was 97%; in the experiment with MDA-MB-468 breast, 96.2%.
Take `Cn1cc(-c2cc3nc(-c4c[nH]c5ccccc45)cc(N)n3n2)c2ccccc21`: the growth in the experiment on T-47D breast was -69.4% (active); with MDA-MB-435 melanoma, -81.8% (active); with SW-620 colon, -77.1% (active); in the experiment on MCF7 breast it was -67.4% (active); in the experiment on HCT-116 colon, -74.2% (active); in the experiment on HCC-2998 colon, -78.2% (active). The growth in the experiment with KM12 colon is -33.9% (active); in the experiment on MDA-MB-468 breast it was -53.9% (active).
Turning to `O=C(OCCOCCO)N(c1cccc(Br)c1)c1nc(SCCN2CCOCC2)nc2c1cnn2CC(Cl)c1ccc(Br)cc1` (stereo not drawn), the growth in the experiment on T-47D breast is 13.6%; in the experiment on MDA-MB-435 melanoma, 9.72% (active); with SW-620 colon, 17.8%; in the experiment with MCF7 breast it was 4.77% (active); in the experiment with HCT-116 colon, 10.8%; in the experiment with HCC-2998 colon, 12%. In addition, the growth with KM12 colon is -8.97% (active); in the experiment with MDA-MB-468 breast, -2.54% (active).
Consider `COc1cc(NC(=O)C(C)C)ccc1C(=O)NC(=S)Nc1ccc(S(N)(=O)=O)cc1`, for which the growth with T-47D breast was 99.5%; with MDA-MB-435 melanoma, 106%; in the experiment with SW-620 colon it was 107%; in the experiment on MCF7 breast, 101%; with HCT-116 colon, 106%; in the experiment on HCC-2998 colon it was 116%. The results for the growth in the experiment with KM12 colon and with MDA-MB-468 breast were 100% and 123%, respectively.
For `Oc1ccc(Cl)c(Nc2nc(SCCN3CCOCC3)nc3c2cnn3CC(Cl)c2ccc(Br)cc2)c1` (stereo not drawn), the growth in the experiment on T-47D breast is 0% (active); with MDA-MB-435 melanoma it was 12%; with SW-620 colon it was 30.4%; in the experiment on MCF7 breast, 5.55% (active); in the experiment on HCT-116 colon, 13.8%; in the experiment on HCC-2998 colon, 9.56% (active). Further, the growth in the experiment with KM12 colon was 17.1%; in the experiment on MDA-MB-468 breast, -26.7% (active).
Take `Cc1cc(N=C(N)c2ccccc2)ccc1OCCCCCCCCn1ccnc1`: the growth in the experiment with T-47D breast was 26.4%; in the experiment with SW-620 colon, 20%; in the experiment on MCF7 breast it was -4.6% (active); with HCC-2998 colon, -32.6% (active); in the experiment on MDA-MB-468 breast, 2.88% (active).
In the case of `CN1C(=O)/C(=C/c2ccco2)S/C1=N/c1nccs1`, the growth with T-47D breast was 65.9%; with BT-549 breast it was 112%; in the experiment on MDA-MB-435 melanoma, 107%; in the experiment on SW-620 colon it was 106%; in the experiment on MCF7 breast, 33.7%; with HCC-2998 colon it was 107%. Further, the growth in the experiment on KM12 colon was 98%; in the experiment on MDA-MB-468 breast, -13.2% (active).
With `Clc1ccc(CNc2nc(SCCN3CCOCC3)nc3c2cnn3CC(Cl)c2ccc(Br)cc2)cc1` (stereo not drawn), the growth is 22.4% in the experiment on T-47D breast; 27.6% in the experiment on MDA-MB-435 melanoma; 19.2% in the experiment with SW-620 colon; 10.1% with MCF7 breast; 22.7% in the experiment with HCT-116 colon; 30.9% in the experiment with HCC-2998 colon. Besides, the growth was 28% in the experiment with KM12 colon and 39.9% in the experiment with MDA-MB-468 breast.
Turning to `Nc1cc(-c2c[nH]c3ccc(F)cc23)nc2cc(-c3c[nH]c4ccccc34)nn12`, the growth in the experiment on T-47D breast is 18.3%; in the experiment with MDA-MB-435 melanoma, 4.81% (active); with SW-620 colon, -66.1% (active); with MCF7 breast it was -22.9% (active); in the experiment with HCT-116 colon, -41.8% (active); with HCC-2998 colon, -59.2% (active). Further, the growth in the experiment with KM12 colon is -54.1% (active); in the experiment with MDA-MB-468 breast, -18.9% (active).
